# In PubChem BioAssay (EPA / NIEHS):
# Activity calls are given as the source filed them. Rule for the calls: active = hit-call score of the fitted dose curve at least 0.9, where 1 is the maximum; inactive = score below 0.9.
# Legend:
# Conditions in all cases: mRNA level, 48 h; actives raise or lower the signal
# [1] = read-out: Alkaline Phosphatase, Placental (ALPP) gene, ALPP (gene 250); assay: LTEA_HepaRG_ALPP: Life Technologies and Expression Analysis (LTEA) Assay for Alkaline Phosphatase, Placental (ALPP) gene using HepaRG (AID 2283468)
# In short: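 ALPP transcript level, measured by qRT-PCR and normalized to three housekeeping genes (ACTB, GAPDH, POLR2A), after 48 h dosing of differentiated HepaRG in serum-free induction medium. Top concentration 100 uM with half-log dilutions (8 points, 0.5% DMSO, duplicates); bidirectional fitting relative to DMSO.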
# [2] = read-out: Bcl-2 (BAD) gene, BAD (gene 572); assay: LTEA_HepaRG_BAD: Life Technologies and Expression Analysis (LTEA) Assay for Bcl-2 (BAD) gene using HepaRG (AID 2283469)
# In short: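 Differentiated human HepaRG cells in serum-free induction medium were exposed in duplicate for 48 h to eight concentrations (top 100 uM, half-log steps, 0.5% DMSO). BAD mRNA was quantified by qRT-PCR normalised to ACTB, GAPDH and POLR2A, with bidirectional fitting versus DMSO.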
# [3] = read-out: Bcl-2 (BAX) gene, BAX (gene 581); assay: LTEA_HepaRG_BAX: Life Technologies and Expression Analysis (LTEA) Assay for Bcl-2 (BAX) gene using HepaRG (AID 2283470)
# In short: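 Differentiated human HepaRG cells, plated 48 h then switched to serum-free induction medium, were exposed 48 h to 8 half-log concentrations up to 100 uM in 0.5% DMSO; BAX mRNA measured by qRT-PCR, normalized to ACTB, GAPDH, POLR2A.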
# [4] = read-out: adenosine kinase (ADK) gene, ADK (gene 132); assay: LTEA_HepaRG_ADK: Life Technologies and Expression Analysis (LTEA) Assay for adenosine kinase (ADK) gene using HepaRG (AID 2283471)
# In short: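 Read-out is ADK transcript level measured by qRT-PCR and normalised to three housekeeping genes. Cells are human HepaRG, dosed for 48 h at up to 100 uM in 0.5% DMSO. Gain or loss of signal is fitted against DMSO controls.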
# [5] = read-out: Alpha-fetoprotein (AFP) gene, AFP (gene 174); assay: LTEA_HepaRG_AFP: Life Technologies and Expression Analysis (LTEA) Assay for Alpha-fetoprotein (AFP) gene using HepaRG (AID 2283472)
# In short: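 Human HepaRG cells plated 48 h, then switched to serum-free induction medium and exposed in duplicate for 48 h to 8-point half-log series from 100 uM in 0.5% DMSO. AFP mRNA by qRT-PCR, normalized to ACTB, GAPDH, POLR2A; bidirectional fit versus DMSO.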
# [6] = read-out: BCL2L11 (gene 10018); assay: LTEA_HepaRG_BCL2L11: Life Technologies and Expression Analysis (LTEA) Assay for Bcl-2 (BCL2L11) gene using HepaRG (AID 2283473)
# In short: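 BCL2L11 transcript levels are measured by Fluidigm qRT-PCR, normalized to three housekeeping genes. HepaRG cultures were plated 48 h, then treated 48 h with test chemical (top 100 uM, half-log, 0.5% DMSO vehicle); curves were fitted bidirectionally against DMSO.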
# [7] = read-out: Apolipoprotein A-V (APOA5) gene, APOA5 (gene 116519); assay: LTEA_HepaRG_APOA5: Life Technologies and Expression Analysis (LTEA) Assay for Apolipoprotein A-V (APOA5) gene using HepaRG (AID 2283474)
# In short: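 APOA5 transcript levels were quantified by qRT-PCR, normalized to three housekeeping genes, after 48 h chemical treatment of HepaRG cells (8 points, 100 uM maximum, half-log steps, 0.5% DMSO). Curves fitted in both directions against vehicle.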
# [8] = read-out: Apoptosis regulator Bcl-2 (Homo sapiens) (UniProt P10415); assay: LTEA_HepaRG_BCL2: Life Technologies and Expression Analysis (LTEA) Assay for Bcl-2 gene using HepaRG (AID 2283475)
# In short: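 Differentiated HepaRG cells in serum-free induction medium were exposed for 48 h to eight half-log concentrations up to 100 uM in 0.5% DMSO, in duplicate. BCL2 mRNA was quantified by TaqMan qRT-PCR normalised to ACTB, GAPDH and POLR2A, with bidirectional fitting versus DMSO.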
# [9] = read-out: Bcl-2 (BID) gene, BID (gene 637); assay: LTEA_HepaRG_BID: Life Technologies and Expression Analysis (LTEA) Assay for Bcl-2 (BID) gene using HepaRG (AID 2283476)
# In short: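 Differentiated HepaRG cells in serum-free induction medium were exposed in duplicate for 48 h to eight half-log concentrations up to 100 uM in 0.5% DMSO. BID mRNA was quantified by qRT-PCR, normalized to ACTB, GAPDH and POLR2A.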
# [10] = read-out: Caspase-3 (Homo sapiens) (UniProt P42574); assay: LTEA_HepaRG_CASP3: Life Technologies and Expression Analysis (LTEA) Assay for cysteine-aspartic acid protease (CASP3) using HepaRG (AID 2283477)
# In short: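 Expression of CASP3 was quantified by TaqMan qRT-PCR against three housekeeping genes (ACTB, GAPDH, POLR2A), bidirectionally versus 0.5% DMSO. HepaRG cultures received compounds in duplicate, top 100 uM with half-log steps, for 48 h in serum-free induction medium.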
# Chain of Caspase-3 (Homo sapiens) (P42574 whole entry, looked up): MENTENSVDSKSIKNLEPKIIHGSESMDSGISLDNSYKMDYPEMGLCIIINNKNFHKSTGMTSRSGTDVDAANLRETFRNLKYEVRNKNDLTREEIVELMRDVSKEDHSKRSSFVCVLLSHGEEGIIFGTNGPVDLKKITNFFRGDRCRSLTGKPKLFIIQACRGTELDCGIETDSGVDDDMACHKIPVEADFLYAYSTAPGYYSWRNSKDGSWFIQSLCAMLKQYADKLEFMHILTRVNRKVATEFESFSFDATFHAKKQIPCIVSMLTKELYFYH
# Chain of Apoptosis regulator Bcl-2 (Homo sapiens) (P10415 whole entry, looked up): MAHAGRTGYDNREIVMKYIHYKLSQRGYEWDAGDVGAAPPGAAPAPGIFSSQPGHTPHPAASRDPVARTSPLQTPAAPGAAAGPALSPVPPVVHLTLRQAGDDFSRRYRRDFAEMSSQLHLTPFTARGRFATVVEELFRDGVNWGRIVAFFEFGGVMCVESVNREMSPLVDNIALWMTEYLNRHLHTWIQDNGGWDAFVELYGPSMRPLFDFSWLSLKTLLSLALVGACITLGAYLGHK
Structure (SMILES),outcome [1],outcome [2],outcome [3],outcome [4],outcome [5],outcome [6],outcome [7],outcome [8],outcome [9],outcome [10],AC50 [10],AC50 [1],AC50 [4],AC50 [7],AC50 [8],AC50 [5],AC50 [9],AC50 [2],AC50 [3],AC50 [6]
OCCC(F)(F)C(F)(F)C(F)(F)C(F)(F)C(F)(F)C(F)(F)C(F)(F)C(F)(F)F,inactive,inactive,inactive,inactive,inactive,inactive,inactive,inactive,inactive,inactive,,,,,,,,,,
ClC1=C(Cl)C(Cl)(Cl)C(Cl)=C1Cl,inactive,inactive,inactive,inactive,inactive,inactive,inactive,inactive,inactive,inactive,,,,,,,,,,
COCC(C)O (stereo not given),inactive,inactive,inactive,inactive,inactive,inactive,inactive,inactive,inactive,inactive,,,,,,,,,,
CCCCCCCC(=O)O,inactive,inactive,inactive,inactive,inactive,inactive,inactive,inactive,inactive,,12.5 µM (active),,,,,,,,,
NC(=O)N1C(=O)C(C(=O)c2cc(Cl)cs2)c2cc(F)c(Cl)cc21 (stereo not given),,inactive,inactive,,inactive,inactive,,,inactive,,19.1 µM (active),50 µM (active),17.5 µM (active),35.1 µM (active),50 µM (active),,,,,
c1ccc2c(c1)Cc1ccccc1-2,inactive,inactive,inactive,inactive,inactive,inactive,inactive,inactive,inactive,inactive,,,,,,,,,,
O=c1c(-c2ccc(O)cc2)coc2cc(O)ccc12,inactive,inactive,inactive,inactive,inactive,inactive,inactive,inactive,inactive,inactive,,,,,,,,,,
COC(=O)CCCCC(=O)OC,inactive,inactive,inactive,inactive,inactive,inactive,inactive,inactive,inactive,inactive,,,,,,,,,,
CCCCOCCO,inactive,inactive,inactive,inactive,inactive,inactive,inactive,inactive,inactive,inactive,,,,,,,,,,
c1ccc2c(c1)ccc1ccccc12,inactive,inactive,inactive,inactive,inactive,inactive,inactive,inactive,inactive,inactive,,,,,,,,,,
CCCCCCCCC(=O)O,inactive,inactive,inactive,inactive,inactive,inactive,inactive,inactive,inactive,inactive,,,,,,,,,,
CC(C)CCCCCCOC(=O)CCCCC(=O)OCCCCCCC(C)C,inactive,inactive,inactive,inactive,inactive,inactive,inactive,inactive,inactive,inactive,,,,,,,,,,
CC(C)(C)c1cc(C(C)(C)C)c(O)c(C(C)(C)C)c1,inactive,inactive,inactive,inactive,,inactive,inactive,inactive,inactive,inactive,,,,,,39.8 µM (active),,,,
CCCCCCCCCCCCCCCS(=O)(=O)Oc1ccccc1,inactive,inactive,inactive,inactive,inactive,inactive,inactive,inactive,inactive,inactive,,,,,,,,,,
CN1CCN(c2ccccc2/C=C2\SCCN(c3ccc(Cl)c(Cl)c3)C2=O)CC1,,inactive,inactive,inactive,,inactive,inactive,inactive,,inactive,,15.8 µM (active),,,,11.5 µM (active),83.9 µM (active),,,
CC#C[C@]1(O)CC[C@H]2[C@@H]3CCC4=CC(=O)CCC4=C3[C@@H](c3ccc(N(C)C)cc3)C[C@@]21C,,,,,,,,,,,27.4 µM (active),15.7 µM (active),80.6 µM (active),29.7 µM (active),19 µM (active),23.7 µM (active),6.74 µM (active),25.4 µM (active),27.6 µM (active),27.3 µM (active)

Structure (SMILES),outcome [1],outcome [2],outcome [3],outcome [4],outcome [5],outcome [6],outcome [7],outcome [8],outcome [9],outcome [10],AC50 [10],AC50 [1],AC50 [4],AC50 [7],AC50 [8],AC50 [5],AC50 [9],AC50 [2],AC50 [3],AC50 [6]
CCCOc1sc(C(=O)N2CCC(c3cc(CN)ccc3F)CC2)c(C)c1Br,inactive,inactive,inactive,inactive,inactive,inactive,inactive,inactive,,inactive,,,,,,,0.0539 µM (active),,,
C#C[C@]1(O)CC[C@H]2[C@@H]3CCC4=CC(=O)CC[C@@H]4[C@H]3CC[C@@]21C,,inactive,inactive,,inactive,inactive,,inactive,inactive,inactive,,10.1 µM (active),9.92 µM (active),9.92 µM (active),,,,,,
CCCCCCCCOC(=O)CCCCCCCCC(=O)OCCCCCCCC,inactive,inactive,inactive,inactive,inactive,inactive,inactive,inactive,inactive,inactive,,,,,,,,,,
CC(=O)CC(C)(C)O,inactive,inactive,inactive,inactive,inactive,inactive,inactive,inactive,inactive,inactive,,,,,,,,,,
CCCCCCC(=O)O,inactive,inactive,inactive,inactive,inactive,inactive,inactive,inactive,inactive,inactive,,,,,,,,,,
COc1ccc([N+](=O)[O-])cc1N,inactive,inactive,inactive,inactive,inactive,inactive,inactive,inactive,inactive,inactive,,,,,,,,,,
CCCOC(=O)c1ccc(O)cc1,inactive,inactive,inactive,inactive,inactive,inactive,inactive,inactive,inactive,inactive,,,,,,,,,,
CCc1nn(C2CCCCC2)c2cc(C3(C#N)CCC(C(=O)O)CC3)ccc12 (stereo not given),,inactive,,inactive,,,,,inactive,inactive,,50 µM (active),,77.4 µM (active),74.3 µM (active),64 µM (active),,,50 µM (active),8.54 µM (active)
OC1CCC(C2CCCCC2)CC1 (stereo not given),inactive,inactive,inactive,inactive,inactive,inactive,inactive,inactive,inactive,inactive,,,,,,,,,,
CCOC(=O)CC(O)(CC(=O)OCC)C(=O)OCC,inactive,inactive,inactive,inactive,inactive,inactive,inactive,inactive,inactive,inactive,,,,,,,,,,
O=C(OCCOCCOC(=O)c1ccccc1)c1ccccc1,inactive,inactive,inactive,inactive,inactive,inactive,inactive,inactive,inactive,inactive,,,,,,,,,,
CCCCC(CC)COC(=O)CCCCC(=O)OCC(CC)CCCC (stereo not given),inactive,inactive,inactive,inactive,inactive,inactive,inactive,inactive,inactive,inactive,,,,,,,,,,
Oc1cccc(O)c1,inactive,inactive,inactive,inactive,inactive,inactive,inactive,inactive,inactive,inactive,,,,,,,,,,
CC(C)(C)c1ccc(O)c(C(C)(C)C)c1,inactive,inactive,inactive,inactive,inactive,inactive,inactive,,inactive,inactive,,,,,0.123 µM (active),,,,,
CC[C@H](C)[C@@H](C(=O)O)n1sc2ccccc2c1=O,inactive,inactive,inactive,inactive,inactive,inactive,inactive,inactive,inactive,inactive,,,,,,,,,,
